Measurements from publication PMC11006913.
Numbering of substitutions follows the chain as printed.

Experiments:
Assay in all cases: PBM; 200 nM protein, PBS
Settings in all cases: dsDNA, one strand shown
SIX6 [1] = target: T1, SIX6 (Homo sapiens, UniProt O95475 114-200, L167I)
T1 sequence: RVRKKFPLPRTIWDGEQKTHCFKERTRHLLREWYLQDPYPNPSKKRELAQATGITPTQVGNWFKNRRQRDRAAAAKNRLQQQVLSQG

SIX6 [2] = target: T2, SIX6 (Homo sapiens, UniProt O95475 114-200, H141N)
T2 sequence: T1 sequence with H28N, I54L

SIX6 [3] = target: T3, SIX6 (Homo sapiens, UniProt O95475 114-200, T165G)
T3 sequence: T1 sequence with T52G, I54L

SIX6 [4] = target: T4, SIX6 (Homo sapiens, UniProt O95475 114-200, T165A)
T4 sequence: T1 sequence with T52A, I54L

SIX6 [5] = target: T5, SIX6 (Homo sapiens, UniProt O95475 114-200, L167V)
T5 sequence: T1 sequence with I54V

SIX6 [6] = target: T6, SIX6 (Homo sapiens, UniProt O95475 114-200, T165I)
T6 sequence: T1 sequence with T52I, I54L

SIX6 [7] = target: T7, SIX6 (Homo sapiens, UniProt O95475 114-200, T139Q)
T7 sequence: T1 sequence with T26Q, I54L

SIX6 [8] = target: T8, SIX6 (Homo sapiens, UniProt O95475 114-200, L167M)
T8 sequence: T1 sequence with I54M

SIX6 [9] = target: T9, SIX6 (Homo sapiens, UniProt O95475 114-200)
T9 sequence: T1 sequence with I54L

SIX6 [10] = target: T10, SIX6 (Homo sapiens, UniProt O95475 114-200, T165P)
T10 sequence: T1 sequence with T52P, I54L

SIX6 [11] = target: T11, SIX6 (Homo sapiens, UniProt O95475 114-200, L143M)
T11 sequence: T1 sequence with L30M, I54L

SIX6 [12] = target: T12, SIX6 (Homo sapiens, UniProt O95475 114-200, L143I)
T12 sequence: T1 sequence with L30I, I54L

Sequence	binding signal (SIX6 [1])	binding signal (SIX6 [2])	binding signal (SIX6 [3])	binding signal (SIX6 [4])	binding signal (SIX6 [5])	binding signal (SIX6 [6])	binding signal (SIX6 [7])	binding signal (SIX6 [8])	binding signal (SIX6 [9])	binding signal (SIX6 [10])	binding signal (SIX6 [11])	binding signal (SIX6 [12])
ATATCACC	11.2 upbm affinity estimate (log intensity, higher = more binding, comparable within an allelic series)	11.1 upbm affinity estimate (log intensity, higher = more binding, comparable within an allelic series)	11.2 upbm affinity estimate (log intensity, higher = more binding, comparable within an allelic series)	11.1 upbm affinity estimate (log intensity, higher = more binding, comparable within an allelic series)	10.9 upbm affinity estimate (log intensity, higher = more binding, comparable within an allelic series)	10.9 upbm affinity estimate (log intensity, higher = more binding, comparable within an allelic series)						
CCGTATCA	11.1 upbm affinity estimate (log intensity, higher = more binding, comparable within an allelic series)	11.1 upbm affinity estimate (log intensity, higher = more binding, comparable within an allelic series)	11.1 upbm affinity estimate (log intensity, higher = more binding, comparable within an allelic series)	11.1 upbm affinity estimate (log intensity, higher = more binding, comparable within an allelic series)		10.9 upbm affinity estimate (log intensity, higher = more binding, comparable within an allelic series)	11.1 upbm affinity estimate (log intensity, higher = more binding, comparable within an allelic series)					
CTATACTA	10.2 upbm affinity estimate (log intensity, higher = more binding, comparable within an allelic series)	10.1 upbm affinity estimate (log intensity, higher = more binding, comparable within an allelic series)	10.2 upbm affinity estimate (log intensity, higher = more binding, comparable within an allelic series)		10.1 upbm affinity estimate (log intensity, higher = more binding, comparable within an allelic series)	10.1 upbm affinity estimate (log intensity, higher = more binding, comparable within an allelic series)		10.2 upbm affinity estimate (log intensity, higher = more binding, comparable within an allelic series)	10.2 upbm affinity estimate (log intensity, higher = more binding, comparable within an allelic series)			
ACTATACG	10 upbm affinity estimate (log intensity, higher = more binding, comparable within an allelic series)	10 upbm affinity estimate (log intensity, higher = more binding, comparable within an allelic series)	9.95 upbm affinity estimate (log intensity, higher = more binding, comparable within an allelic series)	10 upbm affinity estimate (log intensity, higher = more binding, comparable within an allelic series)	10 upbm affinity estimate (log intensity, higher = more binding, comparable within an allelic series)	9.99 upbm affinity estimate (log intensity, higher = more binding, comparable within an allelic series)		10.1 upbm affinity estimate (log intensity, higher = more binding, comparable within an allelic series)	10.1 upbm affinity estimate (log intensity, higher = more binding, comparable within an allelic series)			
AGTTGTAT	10.2 upbm affinity estimate (log intensity, higher = more binding, comparable within an allelic series)	10.2 upbm affinity estimate (log intensity, higher = more binding, comparable within an allelic series)				10.2 upbm affinity estimate (log intensity, higher = more binding, comparable within an allelic series)		10.1 upbm affinity estimate (log intensity, higher = more binding, comparable within an allelic series)	10.3 upbm affinity estimate (log intensity, higher = more binding, comparable within an allelic series)			
ATACAGAT	10.7 upbm affinity estimate (log intensity, higher = more binding, comparable within an allelic series)	10.6 upbm affinity estimate (log intensity, higher = more binding, comparable within an allelic series)	10.7 upbm affinity estimate (log intensity, higher = more binding, comparable within an allelic series)	10.5 upbm affinity estimate (log intensity, higher = more binding, comparable within an allelic series)	10.5 upbm affinity estimate (log intensity, higher = more binding, comparable within an allelic series)	10.5 upbm affinity estimate (log intensity, higher = more binding, comparable within an allelic series)	10.8 upbm affinity estimate (log intensity, higher = more binding, comparable within an allelic series)	10.5 upbm affinity estimate (log intensity, higher = more binding, comparable within an allelic series)	10.6 upbm affinity estimate (log intensity, higher = more binding, comparable within an allelic series)	10 upbm affinity estimate (log intensity, higher = more binding, comparable within an allelic series)	10.7 upbm affinity estimate (log intensity, higher = more binding, comparable within an allelic series)	10.3 upbm affinity estimate (log intensity, higher = more binding, comparable within an allelic series)
GATCCAAA	10.4 upbm affinity estimate (log intensity, higher = more binding, comparable within an allelic series)	10.2 upbm affinity estimate (log intensity, higher = more binding, comparable within an allelic series)	10.2 upbm affinity estimate (log intensity, higher = more binding, comparable within an allelic series)	10.2 upbm affinity estimate (log intensity, higher = more binding, comparable within an allelic series)	10.1 upbm affinity estimate (log intensity, higher = more binding, comparable within an allelic series)	10.2 upbm affinity estimate (log intensity, higher = more binding, comparable within an allelic series)	10.5 upbm affinity estimate (log intensity, higher = more binding, comparable within an allelic series)	10 upbm affinity estimate (log intensity, higher = more binding, comparable within an allelic series)	10.3 upbm affinity estimate (log intensity, higher = more binding, comparable within an allelic series)	9.67 upbm affinity estimate (log intensity, higher = more binding, comparable within an allelic series)	10.4 upbm affinity estimate (log intensity, higher = more binding, comparable within an allelic series)	
AGGTGTCA	10.4 upbm affinity estimate (log intensity, higher = more binding, comparable within an allelic series)		11.2 upbm affinity estimate (log intensity, higher = more binding, comparable within an allelic series)	11.2 upbm affinity estimate (log intensity, higher = more binding, comparable within an allelic series)			11.1 upbm affinity estimate (log intensity, higher = more binding, comparable within an allelic series)	9.88 upbm affinity estimate (log intensity, higher = more binding, comparable within an allelic series)				
GGTGTCAA	10.4 upbm affinity estimate (log intensity, higher = more binding, comparable within an allelic series)		11.1 upbm affinity estimate (log intensity, higher = more binding, comparable within an allelic series)	11.1 upbm affinity estimate (log intensity, higher = more binding, comparable within an allelic series)				9.85 upbm affinity estimate (log intensity, higher = more binding, comparable within an allelic series)		9.33 upbm affinity estimate (log intensity, higher = more binding, comparable within an allelic series)		
AAGTGATA	11.2 upbm affinity estimate (log intensity, higher = more binding, comparable within an allelic series)	11.1 upbm affinity estimate (log intensity, higher = more binding, comparable within an allelic series)	11.1 upbm affinity estimate (log intensity, higher = more binding, comparable within an allelic series)	11.1 upbm affinity estimate (log intensity, higher = more binding, comparable within an allelic series)	10.9 upbm affinity estimate (log intensity, higher = more binding, comparable within an allelic series)	11 upbm affinity estimate (log intensity, higher = more binding, comparable within an allelic series)					11 upbm affinity estimate (log intensity, higher = more binding, comparable within an allelic series)	
